# Shown are actives, neighbours in structure and some others; about 2.3% of the full set was active somewhere.
# TDP43 rescue: inhibitors of TDP-43 toxicity in yeast | TDP-43 expressing yeast growth rescue, BacTiter-Glo, 24 h | Potency, µM (series often up to 46.1 µM), for the others: at the highest dose growth rescue (activation), hits mostly activators | 410,000 tested, 1.8% active | AID 652104; note: % of control where 0% means no effect; nearly all actives have a fitted effect of over 50% in size
#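 In this qHTS, compounds that restore growth of yeast expressing TDP-43 appear as activators. Cells (OD600=0.02, galactose medium, raffinose-pregrown) are incubated with compound 24 hr at 30 deg C and growth is quantified by BacTiter-Glo.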
# aSyn rescue: inhibitors of alpha-synuclein toxicity in yeast; Yeast expressing alpha-synuclein, growth rescue, BacTiter-Glo, 24 h; Potency, µM (titrated, usually from 46.1 µM), for the others: top-dose growth rescue (activation), actives largely listed as activators; 370,000 tested, 0.14% active; note: % of control where 0% means no effect; nearly all actives have a fitted effect of over 65% in size
#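 Readout is rescue of growth in alpha-synuclein-expressing yeast, so inhibitors of toxicity appear as activators. Growth after 24 hr at 30 deg C in galactose medium is quantified by luminescence.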
# Abeta rescue: restores growth of yeast expressing A-beta42 peptide | yeast expressing A-beta42, growth rescue, OD600, 48 h; response scale: 0% DMSO, 100% iron-clioquinol control | Potency, µM (series often up to 46.1 µM), most hits filed as activators | 410,000 tested, 0.063% active; note: nearly all actives have a fitted effect of over 55% in size
#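 Growth rescue measured by 600 nm absorbance after 48 h yeast culture at 30 C with compound. Values normalized between DMSO and an equimolar ferric chloride plus clioquinol control.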
# uPA generation: blocks generation of uPA at the cell surface; cell surface uPA generation assay, qHTS; Potency, µM (doses to about 38.3 µM), without a hit: at the top dose activity change, negative = inhibition, usual class: inhibitors; 330,000 tested, 0.31% active; AID 540303; active = well fitted inhibition curve with a large enough effect; inconclusive = small, poorly fitted or top-dose-only effect; inactive = no such curve, though single readings can be large or run the other way; tested in mouse RAW 264.7 cells; note: % is set by controls: 0 for no effect and ±100 for the full control effect; nearly all actives have a fitted effect of over 55% in size
# BCR signal inh: inhibitors of chronic active B-cell receptor signaling; ABC-DLBCL IkBa-CBG/CBR reporter, luminescence ratio, 4 h; Potency, µM (highest dose often 46.1 µM), inactives show at the top dose activity change, negative = inhibition, usual class: inhibitors; 340,000 tested, 0.05% active; AID 493014; active = well fitted inhibition curve with a large enough effect in the signal ratio, with a control signal flat, not every such curve was filed as active; inconclusive = small, poorly fitted or top-dose-only effect, or effect the other way, or a change in a side signal; the % refers to the signal ratio;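 note: plate controls were basal doxycycline-induced cells for no effect and cells given 10 µM MG132 for full effect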
#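 Doxycycline induced both beetle luciferases in TMD8 lymphoma cells; IKK-driven degradation limits the IkappaBalpha-fused green signal, while red luminescence normalises for cell number and nonspecific effects. Compounds tested up to 46 uM, 4 hrs.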
# FUS yeast rescue: suppressors of FUS proteinopathy in yeast; S. cerevisiae FUS-expressing, growth rescue, OD600, 24 h; Potency, µM (doses to about 76.6 µM), hits mostly activators; 390,000 tested, 0.24% active;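 note: plate controls were DMSO vehicle for no effect and reference control for full effect; nearly all actives have a fitted effect of over 55% in size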
#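 Steps: raffinose overnight preculture; dilution to OD 0.005 in 2% galactose minimal medium; compound addition (concentration series); 24hr at 30C, 99% humidity; absorbance read at 600 nm.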
# The depositor's hits bear a star; i = inactive; ? = inconclusive; · = no result shown; ! = not confirmed by another sample; [ ] = remark or other dose. Unless noted, calls come from the whole dose curve; as a rule, active = well fitted curve in the direction sought with a large enough effect; inconclusive = small, poorly fitted or top-dose-only effect, or another doubt; inactive = no such curve, though single readings can be large; an effect the other way counts as inactive or inconclusive. Potency is the fitted concentration of half-maximal effect.
SMILES,TDP43 rescue,aSyn rescue,Abeta rescue,uPA generation,BCR signal inh,FUS yeast rescue
COc1ccccc1[C@H]1C(c2cccc(Cl)c2)=NN(c2ccccc2)[C@@H]1CO,20µM*,-1%,i,?,-3%,?
COc1ccc(CCC(=O)NCCOc2ccc(Cl)cc2)cc1,8.9µM*,2%,i,5%,3%,i
Cc1ccc(NC(=O)CSc2nc3ccccc3nc2N2CCOCC2)cc1,?,12%,i,-19%,-26%,32µM*!
C#CC(c1ccccc1)(c1ccccc1)n1ccnc1,3.5µM*,6%,i,·,·,i
O=C(c1ccco1)N1CCN(C(=O)c2ccc(-c3ccccc3Cl)o2)CC1,14µM*,-3%[1.84 µM],i,-14%,?,i
CSc1nc(-c2ccc(Cl)cc2)nc(N)c1C#N,-1%,0%,i,1%,?,i
COc1ccc(CN(C)C(=O)COc2cccc(-n3cnnn3)c2)cc1OC,4%,-5%,i,?,-1%,i
Cc1nc2c(OCCC3CCCCC3)cccn2c1N(C)C(=O)CCC1CCCC1,35µM*,-50%,i,·,·,i
O=C(COc1ccc(Br)cc1Cl)c1ccc[nH]1,20µM*,12%,i,0%,?,i
COc1ccc(-c2ccccc2)cc1NCc1ccccc1C,21%,-15%,i,4%,10%,i
COc1cc(OC)c(C(=O)/C=C/c2ccccc2)c(O)c1O,13µM*,7%,i,?,-21%,i
CC(=O)c1cccc(-c2ccnc3c2CC(C(=O)Nc2ccc(Cl)c(C(F)(F)F)c2)O3)c1 (stereo unspecified),16µM*,23%,i,·,·,i
CCOC(=O)N(O)c1ccc(C=Cc2ccccc2)cc1,14µM*,-2%,i,-5%,·,·
COC(=O)c1cccc(NC(=S)Nc2cc(Cl)ccc2OC)c1,22µM*,5%,i,6%,?,i
Cc1noc(C)c1S(=O)(=O)Nc1ccc2c(c1)C(=O)N([C@H](C)CO)C[C@H](C)[C@H](CN(C)S(=O)(=O)c1ccc(Cl)cc1)OCCCC[C@@H](C)O2,20%,2%,i,·,·,?
CCOc1ccccc1NC(=O)CSc1ccccc1,14µM*,3%,i,-1%,3%,i
CCCCc1ccc(NC(=O)CN(C)CC(=O)Nc2ccccc2Cl)cc1,13%,27%,?,-2%,-9%,35µM*
S=C(NCc1ccco1)N1CCN(Cc2ccco2)CC1,18%,1%,i,1%,-13%,i
COc1ccccc1Nc1nc2ccccc2n2cnnc12,?,1%,i,-2%,0%,i
O=C(c1cc(-c2cccs2)on1)N1CCN(c2ccccc2)CC1,11µM*,8%,i,?,?,i
CCc1ccccc1NC(=O)N1CCOc2ccccc21,?,·,i,·,·,i
NNc1nnc(-c2ccccc2)c(-c2ccccc2)n1,-16%,3%,i,-15%,6%,35µM*
O=C(C[C@H]1C/C=C\C[C@@H](Cc2ccc(F)cc2)C(=O)OC[C@H]2CCCN2C1=O)N[C@@H](CO)Cc1ccccc1,12%,1%,i,8%,1%,?
N#Cc1cccc(-c2csc(C(O)(c3ccccc3)C(F)(F)F)n2)c1 (stereo unspecified),-80%,-50%,13µM*,·,·,i
O=C(c1ccc(F)cc1)N1c2ncnn2C2(CCCCC2)[C@@H]2CCCC[C@@H]21,?,·,i,·,·,i
SMILES,TDP43 rescue,aSyn rescue,Abeta rescue,uPA generation,BCR signal inh,FUS yeast rescue
O=[N+]([O-])c1cc(F)c(N2CCOCC2)cc1N1CCCCC1,29%,0%,i,·,?,i
Cc1cccc(NC(=S)NCc2ccc3c(c2)OCO3)c1,18µM*,-1%,i,-3%,?,i
Cc1cccc(N2C(=O)N(Cc3cc(=O)n4ccccc4n3)c3ccccc3S2(=O)=O)c1,-4%,·,i,·,?,?
O=C1Nc2ccccc2/C1=N/N=C/c1cccc(O)c1,10%,-1%,i,2%,-16%,i
O=c1oc(-c2cccs2)nc2sc3c(c12)CCCC3,-20%,-15%,i,1%,?,i
O=C(NC(=S)Nc1ccccc1)c1cc(-c2ccccc2)nc2ccccc12,-6%,-1%,i,5%,4%,i
COc1ccc(/C=N/n2c(SC)nnc2-c2ccccc2)c(OC)c1OC,5%,3%,i,-15%,?,i
CCCCc1cc(=O)oc2c(C)c(OCC(=O)N3CCC(C(=O)O)(c4ccccc4)CC3)ccc12,12%,-10%,i,2%,?,28µM*
CCOC(=O)Nc1ccc2c(C)cc(=O)oc2c1,-6%,-4%,i,·,0%,i
CCOc1ccccc1NC(=O)c1ccc2ccccc2c1,6.3µM*,-3%,i,-1%,-1%,i
CCN(CC)C(=O)OCc1c(-c2cccc(OC)c2)ncc2ccccc12,11µM*,-14%,i,1%,?,i
CC(=O)Nc1cccc(OCCCOc2cccc([N+](=O)[O-])c2)c1,13µM*,-7%,i,-2%,·,·
O=C(N/N=C/C=C/c1ccccc1)NC1CCCCC1,18µM*,?,?,6%,?,i
Oc1ccccc1C1C=C(c2ccc3c(c2)OCO3)NC(c2cccc(Cl)c2)N1 (stereo unspecified),·,4.5µM*,·,·,·,·
O=C(Nc1ccccc1N1CCOCC1)c1ccccc1[N+](=O)[O-],23%,-8%,i,5%,-1%,i
Cc1cccc(C(C)Nc2ccc([N+](=O)[O-])cn2)c1 (stereo unspecified),18µM*,0%,i,3%,?,i
ON=C1c2ccccc2-c2ccc(Br)cc21,3.2µM*,-8%,i,6%,·,·
CCOC(=O)CNC(=S)N(Cc1ccccc1F)C1CCCCC1,?,-1%,7.1µM*,0%,-5%,i
Cc1ccc(-n2c(CNC(=O)c3cccs3)nnc2SCC(=O)NO)cc1,5%,-2%,i,7%,1%,i
